We go through 40 compounds from PubChem BioAssay (Tox21).

Several values for one entry are separate records, joined by “and”; a condition that tells them apart may be missing. Equal values may be shown once. Records with an inconclusive call do not appear. Where a call stands in place of a potency, no number is given. Activity calls are given as the source filed them. Calls follow the shape of the dose curve; as a rule, active = well fitted cell-killing curve with a large enough effect in the repeat runs; inconclusive = weak or mixed curves, or effect the other way; inactive = no such curve, though single readings can be large or run the other way.
Potency is read from the fitted curve at half-maximal effect.

The assay is described as follows: qHTS assay to identify small molecule antagonists of the vitamin D receptor (VDR) signaling pathway - cell viability counter screen (AID 743225). Also: nearly all actives have a fitted effect of over 50% in size. As to conditions: VDR-bla HEK293T viability, CellTiter-Glo luminescence, 16 h; series mostly up to 61 µM. From the text: U.S. Tox21 Program National Center for Advancing Translational Sciences [NCATS] NIH Chemical Genomics Center [NCGC] U.S. Environmental Protection Agency [EPA] National Institutes of Environmental Health Sciences [NIEHS] National Toxicology Program [NTP] U.S. Food and Drug Administration [FDA] Tox21 Assay Overview: The vitamin D receptor (VDR), a member of nuclear hormone receptor superfamily, plays a critical role in calcium homeostasis and bone metabolism. It is also involved in cell differentiation and growth, and thrombogenicity. To identify the compounds that inhibit VDR signaling, the VDR-UAS-bla HEK 293T cell line (Invitrogen, Carlsbad, CA, USA) containing a beta-lactamase reporter gene under the control of an upstream activator sequence (UAS) was used to screen the Tox21 10K compound library. The cytotoxicity of the Tox21 compound library against the VDR-bla cell line was tested in parallel by measuring the cell viability using CellTiter-Glo assay (Promega, Madison, WI) in the same wells.
Tox21 Assay Protocol Summary: VDR-bla cells were dispensed at 2,000 cells/5 uL of assay medium per well into black wall/clear-bottom 1536-well plates using a Multidrop Combi (Thermo Fisher Scientific, Waltham, MA) dispenser. After the assay plates were incubated at a 37C and 5% CO2 for 4 h, 23 nL of compounds dissolved in DMSO, positive controls or DMSO only was transferred to the assay plate by a Pintool station (Kalypsys, San Diego, CA), followed by addition of 1 uL of 1-alpha, 25-Dihydroxy Vitamin D3 (3 nM, final concentration in the wells) using a Bioraptr Flying Reagent Dispenser (FRD) workstation (Beckman Coulter, Indianapolis, IN). The plates were incubated at 37C and 5% CO2 for 16 h, and then 1 uL of LiveBLAzerTM B/G FRET substrate was added using a Bioraptr FRD. The plates were incubated at room temperature for 2 h and fluorescence intensity was measured by an Envision plate reader (PerkinElmer, Shelton, CT). For cell viability readout that measures cytotoxicity, 3 ul/well of CellTiter-Glo reagent was added into the assay plates using a Bioraptr FRD. After 30 min incubation at room temperature, the luminescence intensity in the plates was measured using a ViewLux plate reader (PerkinElmer).
In the case of `CN1CCc2cc3c(cc2C1O)OCO3` (stereo not given), the Potency result was “inactive”.
As for `CCN(CC)Cc1nccn1-c1ccc([N+](=O)[O-])cc1C(=O)c1ccccc1Cl`, the Potency result was “inactive”.
As to `O=S(=O)(NS(=O)(=O)C(F)(F)F)C(F)(F)F`, the Potency result is “inactive”.
As for `CCC[CH2][Sn]([CH2]CCC)([O]C(C)=O)[O]C(C)=O`, the entry is “inactive”; as for `C1=CCC=C1`, “inactive”.
As for `CCCCCCC[CH2][Sn]([Cl])([Cl])[CH2]CCCCCCC`, the entry is “inactive”; as for `CC(=O)[O-].CC(=O)[O-].O.O.O.[Pb+2]`, “inactive”; as for `CN`, “inactive”.
Consider `COP(=S)(OC)Oc1nc(Cl)c(Cl)cc1Cl`, for which the Potency entry was “inactive”.
In the case of `Cc1ccccc1OP(=O)(Oc1ccccc1C)Oc1ccccc1C` it was “inactive”.
`CN=C=O`: the Potency entry was “inactive”.
In the case of `CC(Cc1ccc(OCC(=O)O)cc1)NCC(O)c1csc(C(F)(F)F)n1` (stereo not given) it was “inactive”; in that of `CN1CCc2cc(Cl)c(O)cc2[C@H]2c3ccccc3CC[C@@H]21`, “inactive”; in that of `COc1ccc2c(c1OC)C(=O)O[C@@H]2[C@H]1c2cc3c(cc2CCN1C)OCO3`, “inactive”.
In the case of `CC(Cc1ccc2c(c1)OCO2)NO` (stereo not given) it was “inactive”.
As for `CCCC[N+]1(C)CCCC1` (tested in a mixture with another compound), the entry is “inactive”.
Take `N#Cc1ccc(N(CC(N)=O)CC(F)(F)F)cc1C(F)(F)F`: the Potency entry was “inactive”.
As for `Clc1cc(Cl)c(-c2cc(Cl)c(Cl)cc2Cl)cc1Cl`, the entry is “inactive”; as for `C[C@@H]1CC2=CC(=O)CC[C@@H]2[C@H]2CC[C@@]3(C)[C@@H](CC[C@]3(C)O)[C@@H]21`, “inactive”; as for `C=Cc1cccc(CCl)c1`, “inactive”.
For `[O]=[Cr][O][Cr]=[O]`, the Potency result is “inactive”.
Take `COP(=S)(OC)Oc1ccc([N+](=O)[O-])c(C)c1`: the Potency result was “inactive”.
With `CC(C)N(C(=O)SC/C(Cl)=C/Cl)C(C)C`, the Potency result was “inactive”.
Consider `CN(C)C(=S)SSC(=S)N(C)C`, for which the Potency is 27.2 µM (active) and 24.5 µM (active).
In the case of `CCCCN(CCCC)C(=S)[S-].CCCCN(CCCC)C(=S)[S-].[Ni+2]` it was “inactive”.
As to `CCCCn1cc[n+](C)c1` (tested in a mixture with another compound), the Potency result was “inactive”.
Turning to `COP(=O)(OC)Oc1ccc([N+](=O)[O-])cc1`, the Potency entry is “inactive”.
Regarding `O=c1[nH]c(Cl)c(Cl)cc1Cl`, the Potency entry is “inactive”.
In the case of `CC(C)Br` it was “inactive”.
Take `CC(Cl)CCl` (stereo not given): the Potency entry was “inactive”.
`COC(=O)/C=C(\C)OP(=O)(OC)OC`: the Potency entry is “inactive”.
As for `CCN(CC)CCc1c[nH]c2ccccc12`, the entry is “inactive”.
On to `CCOC(=O)CCN(SN(C)C(=O)Oc1cccc2c1OC(C)(C)C2)C(C)C`, for which the Potency entry is “inactive”.
Take `Oc1ccc(Cl)c(Cl)c1`: the Potency entry is “inactive”.
In the case of `COc1c2c(cc3c1OCO3)CCN(C)C2` it was “inactive”.
In the case of `c1ccc(Nc2ccc(Nc3ccccc3)cc2)cc1` it was “inactive”.
`C=CC(=C)C`: the Potency entry is “inactive”.
`CC(=O)C(Cl)C(=O)N(C)C` (stereo not given): the Potency result was “inactive”.
Consider `Nc1cc(Cl)ccc1Cl`, for which the Potency result is “inactive”.
In the case of `ClSC(Cl)(Cl)Cl` it was “inactive”.
